This is an account of results in PubChem BioAssay AID651953 (The Scripps Research Institute Molecular Screening Center, 2012).

Screen size: about 2,400 compounds; about 430 (18%) were called active. A selection follows. Values without a mark were called inactive. Cut-off read from the data, not from the text of the source: active = activation above about 12%; inactive = the rest.

This experiment is described as follows: calcium activation in Ga16-expressing cells, counter-screen for TAAR1 antagonist project, cell-based, fluorescence (AID 651953).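 Note: 0% = vehicle wells and 100% = saturating stimulus response.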 As to conditions: agonist counterscreen, at 3 µM, hits give high values.
`COC(=O)[C@@]1(Sc2ccc(C)cc2)CC(=O)N(c2cccc(SC)c2)[C@@H]1c1ccccc1`: the activation was 7.65%. With `COc1cc(OC)cc(C(=O)OCC(=O)Nc2sccc2C(N)=O)c1` the figure was 13.5% (active). `Oc1ccc(/C=N/Nc2nc(-c3ccccc3F)nc3ccccc23)c(O)c1`: the activation is 11.9% (active). For the compound `O=C(NCCN1C(=O)S/C(=C\c2cccnc2)C1=O)c1ccc(S(=O)(=O)N2CCCC2)cc1`, the activation was 2.99%.

For `CC(=O)c1ccccc1OCc1ccc(C(=O)c2ccccc2)cc1`, the activation was 6.62%. On to `Cn1c(C(=O)NCCc2ccsc2)cc2c(=O)n(C)c3ccccc3c21`, for which the activation was 6.98%. With `COc1cc2ccccc2cc1C(=O)Nc1ccc(NC(=O)c2cccs2)cc1` the figure was 7.21%. Turning to `CCOC(=O)C1C(c2ccc(OC)c(OC)c2)c2c([nH][nH]c2=O)CC1(C)O` (centres undefined), the activation is 3.55%. The result for `COC(=O)Cc1nnn2c1[C@H](C)[C@H](c1ccccc1[N+](=O)[O-])OCC2` reads -1.09%; that for `COc1ccc(C2=NOC(Cn3nc(C(=O)NCc4ccc5c(c4)OCO5)cc3-c3ccccc3)C2)cc1` (centres undefined), 7.98%.

For the compound `COc1ccc(C(=O)Oc2ccc(-c3nnco3)cc2)cc1S(=O)(=O)N1CCOCC1`, the activation was 8.48%.

Turning to `CN(c1ccccc1)S(=O)(=O)c1cc(C(=O)Nc2nc3ccccc3[nH]2)ccc1Cl`, the activation was 8.92%. The result for `CCNS(=O)(=O)c1ccc(CCC(=O)N2CCN(c3cc(Cl)ccc3C)CC2)cc1` reads 11.5% (active). Take `OC(c1ccccc1)(c1ccccc1)C1CCN(CCCOc2ccc(-c3ccsc3)cc2)CC1`: the activation is 17.6% (active). With `CC(=O)n1cc([C@H]2C=C(C(=O)N3CCOCC3)O[C@@H](OCc3ccc(CO)cc3)C2)c2ccccc21` the figure was 8.38%; with `COc1ccc(-c2nn(-c3ccccc3)cc2C(=O)Nc2nccs2)cc1OC`, 7.16%.

For `Fc1ccc(/C=N/Nc2nc(-c3cccnc3)nc3ccccc23)cc1`, the activation was 5.53%. Turning to `COC(=O)C1=C(C)N(Cc2ccc(F)cc2)C(=S)NC1c1cccc(Cl)c1` (centres undefined), the activation is 2.63%. With `Cc1ccc2cccc(OCCCOc3ccccc3CO)c2n1` the figure was 7.98%; with `CC/C(=N/Nc1ccccc1)c1cnnc(SC)n1`, -1.08%.

For the compound `COc1ccc(-c2cc(C(=O)N(C)Cc3ccc(OC)c(OC)c3OC)c3ccccc3n2)cc1OC`, the activation is 7.43%. Take `COc1ccc(/C=C/C(=O)Nc2ccc(C34CC5CC(CC(O)(C5)C3)C4)cc2)cc1OC`: the activation is 11.4%.

With `C/C(=N\Nc1ncc(Cl)cc1Cl)c1ccc(S(=O)(=O)NCc2ccco2)cc1`, the activation is 0.19%.

For `CCCCNc1c(-c2cccc(Sc3ccc(OC)cc3)c2)nc2ccccn12`, the activation is 6.41%.

Take `O=S1(=O)c2c(cccc2N2CCCCC2)O[C@H](COCc2ccccc2)CN1C1CC1`: the activation is 2.53%. With `CNC(=O)c1ccsc1NC(=O)c1ccc(S(=O)(=O)N2CCc3ccccc32)cc1` the figure was 9.94%; with `COc1ccc(Cl)cc1NC(=O)CCS(=O)(=O)c1cc2c(cc1C)NC(=O)CO2`, 8.26%; with `Cc1ccc(NC(=O)c2ccc(CSc3ncnc4nc[nH]c34)cc2)c(C)c1`, 7.81%. As for `O=C(O)c1ccc(NC(=O)c2cn(-c3ccccc3)nc2-c2ccc(Cl)cc2)cc1`, the activation is 3.12%.

With `C=CCC[C@@H](Cc1ccc(F)cc1)C(=O)O[C@H](CNC(=O)[C@H](CC=C)CC(=O)N(CCO)Cc1ccccc1)c1ccccc1`, the activation is 5.79%. On to `CCOc1ccc(NC(=O)N2CC=C(n3c(=O)[nH]c4ccccc43)CC2)cc1`, for which the activation was 8.85%. With `COc1ccc(S(=O)(=O)N2CCCC(C(=O)Nc3ccc(NC(=O)c4ccccn4)cc3)C2)cc1` (centres undefined) the figure was 9.11%; with `O=C(COC(=O)c1c2c(nc3ccccc13)CCCC2)c1ccc(Br)s1`, 2.67%. The result for `Clc1ccc(Nc2ncnc3c2nnn3Cc2ccccc2)cc1` reads 3.96%; that for `COc1ccc(S(=O)(=O)N(CC(=O)NCc2ccco2)c2ccc(F)cc2)cc1`, 7.35%.

For the compound `CC(C)N(Cc1ccccc1)C(=O)COC(=O)c1ccccc1SCC(=O)N1CCCC1`, the activation was 8.17%.

For `O=C(N/N=C/c1ccc(Cl)c(Cl)c1)c1ccc2nc[nH]c2c1`, the activation was 7.7%. With `Cc1ccc2c(c1)N(CC(=O)NCCc1ccc(Cl)cc1)C(=O)c1cccnc1O2` the figure was 8.82%; with `CC(=O)Nc1ccc(NC(=O)COC(=O)C2CCC(C(C)(C)C)CC2)cc1` (centres undefined), 12.5% (active). The result for `O=C(Nc1ccccc1-c1nnn(CC(=O)N2CCN(c3ccccc3)CC2)n1)c1cccs1` reads 8.25%; that for `COC(=O)c1sccc1NC(=O)c1cc(OC)c(OC)c(OC)c1`, 5.58%; that for `C=CCc1cc(S(=O)(=O)c2ccc(O)c(CC=C)c2)ccc1O`, 3.77%. Consider `O=C(COC(=O)CCCSc1nc2ccccc2[nH]1)Nc1ccc(Oc2ccccc2)cc1`, for which the activation is 8.31%. For `COc1ccc(CN(C)C(=O)c2cc(-c3ccc(C)cc3C)nc3ccccc23)c(OC)c1OC`, the activation is 11.6% (active).

Consider `COc1ccc(N(CC(=O)N/N=C/c2cccs2)S(=O)(=O)c2ccc(OC)c(OC)c2)cc1`, for which the activation is 8.47%.

On to `Oc1ccccc1N1CCN(c2ncnc3sc(-c4ccccc4)cc23)CC1`, for which the activation was 6.72%.

As to `CC(=O)N1CCN(C(=O)c2cc(-c3ccc(Cl)s3)nc3ccccc23)CC1`, the activation was 11.8% (active). As to `COc1ccc(NC(=O)c2cc(-c3ccc(C)o3)nc3ccccc23)cc1`, the activation was 8.64%.

Consider `CC(C)Oc1cc(F)ccc1-c1cc(C(=O)Nc2ccc(F)cc2)[nH]n1`, for which the activation was 5.64%. With `Cc1cccc(C)c1NC(=O)CNC(=O)C1CCCC1` the figure was 2.04%. As to `COc1ccc(CC(=O)Nc2c(C(N)=O)oc3ccccc23)cc1`, the activation was 6.51%.

With `COc1ccc(C(=O)Nc2ccccc2C(=O)N/N=C/c2ccc(O)c(OC)c2)cc1`, the activation was 7.09%. With `Cc1cc(C(C)(C)C)oc1C(=O)N(CC(=O)NC1CCCC1)Cc1ccc(Cl)cc1` the figure was 13.9% (active). In the case of `COc1cc(SC#N)ccc1N=Cc1c(C)[nH]n(-c2ccc(C)cc2)c1=O`, the activation was 7.36%.

Regarding `COc1ccc(NC(=O)C2CCCN(S(=O)(=O)c3cccc4cccnc34)C2)cc1OC` (centres undefined), the activation was 7.3%. In the case of `Cc1cccc(NC(=O)c2nc[nH]c2C(=O)NCC(=O)OCc2ccccc2)c1`, the activation was 4.58%. The result for `O=c1[nH]c(CSc2ncc(-c3ccc(F)cc3)n2Cc2ccco2)nc2ccccc12` reads 9.09%; that for `Cc1nn(-c2ccccc2)c(C)c1NC(=O)COC(=O)c1cc(Cl)ccc1O`, 11.4%. With `O=C(COC(=O)c1ccccc1SCC(=O)N1CCCC1)Nc1ccccc1OC(F)F` the figure was 9.11%; with `NNC(=O)CNC(c1ccccc1)c1cc(Cl)ccc1NC(=O)c1ccccc1` (centres undefined), 9.38%; with `CCN1CCc2c(C#N)c(NCc3ccccc3)nc(NCCO)c2C1`, 4.39%. The result for `O=C(N/N=C/c1ccc(OC(=O)c2ccccc2Cl)cc1)c1ccc(O)cc1` reads 8.92%; that for `CC(=O)OCCN(CCCn1c(-c2ccncc2)nc2ccccc21)c1nc(-c2ccc(C)cc2)cs1`, 12.8% (active); that for `O=C(NCc1ccc2c(c1)OCO2)c1c(-c2ccsc2)sc2ccccc12`, 3.18%. In the case of `CCOC(=O)C1=C(NC(=S)NC(=O)c2ccccc2)c2ccccc2CC1(C)C`, the activation is 11.8% (active). The result for `Cc1cc(Br)ccc1NC(=O)c1cnc(N2CCN(c3ccccn3)CC2)c2ccccc12` reads 7.37%; that for `CCN=C1SC(CC(=O)Nc2ccc(C)cc2)C(=O)N1CC` (centres undefined), 9.6%.

As to `O=C(NCCN1CCOCC1)c1ccccc1N1C(=O)[C@@H]2Cc3c([nH]c4ccccc34)C(c3cccc(Cl)c3)N2C1=O` (some centres undefined), the activation was 6.37%. The result for `Cc1ccccc1NC(=O)Cc1nc(COC(=O)C(C)(C)Oc2ccc(Cl)cc2)cs1` reads 7.78%. With `COc1ccc(-c2cc(C(=O)Nc3ccccc3O)c3ccccc3n2)cc1` the figure was 10.9%.

For `O=C(CN1CCCSc2ccccc21)N1CCN(S(=O)(=O)c2cccc(F)c2)CC1`, the activation was 8.97%. With `Cc1ccc(C)c(N2CCN(C(=O)CCCCCn3c(=S)[nH]c4ccc(N5CCOCC5)cc4c3=O)CC2)c1`, the activation was 8.79%.

In the case of `Cc1ccc(SCc2c(C(=O)N/N=C/c3cccnc3)nnn2-c2nonc2N)cc1`, the activation was 17.4% (active). The result for `C[C@@H]1CN([C@@H](C)CO)S(=O)(=O)c2ccc(C#Cc3cccc(F)c3)cc2O[C@H]1CN(C)S(=O)(=O)c1cn(C)cn1` reads 13.6% (active). The result for `O=C(OCC(=O)N(CCc1ccccc1)Cc1ccccc1)c1ccccc1[N+](=O)[O-]` reads 9.58%; that for `COc1ccc(CCNC(=O)c2ccc(CS(=O)(=O)c3ccc(Br)cc3)o2)cc1OC`, 13.5% (active); that for `O=C(Oc1ccc(-c2nnco2)cc1)c1ccc(F)c(S(=O)(=O)N2CCOCC2)c1`, 11.4%. Turning to `C[C@H](NC(=O)c1nc[nH]c1C(=O)NCC(=O)OC(C)(C)C)C(=O)OCc1ccccc1`, the activation was 6.84%. In the case of `Cc1onc(-c2c(F)cccc2Cl)c1C(=O)Nc1cccc(S(=O)(=O)N2CCCCC2)c1`, the activation is 9.53%. As for `Cc1cccc(NC(=O)c2ccc(COc3ccccc3[N+](=O)[O-])o2)n1`, the activation was 4.04%.

`C[C@H](O)[C@@H]1C(=O)N2CCc3c([nH]c4c(-c5ccc6c(c5)OCO6)cccc34)[C@@H]2C[C@@H]1N(C)C(=O)c1ccco1`: the activation is 5.11%. The result for `COc1ccc(OC)c2[nH]c(=O)c(CCNC(=O)C(=O)c3c[nH]c4ccccc34)cc12` reads 9.04%; that for `Cc1nc(N2CCN(c3ccccn3)CC2)c2c(C)c(C(=O)Nc3ccc(F)cc3)sc2n1`, 8.75%; that for `O=C1c2ccccc2C(=O)N1CCC#Cc1ccc2cc(C3(O)CCCCC3)oc(=O)c2c1`, 12.9% (active).
